# Measurements published in PubChem BioAssay.
# Calls of active or inactive are those of the source. Unless noted, the rule behind the calls is not given here.
# How the values were obtained:
# [1] = system: Wnt5a (protein binding on small-molecule microarray); assay: small molecules binding Wnt5a protein – biophysical, small-molecule microarray, 635/667 nm fluorescence, primary screen (AID 1142); details: 635 nm fluorescence, higher = more signal;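 note: fluorescence read at 667 nm with signal to noise per printed feature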
# [2] = ATP-based viability of Huh7 replicon cells – cell-based, CellTiter-Glo luminescence, basal, 48 h, cytotoxicity control for HCV replication inhibitor project, primary screen (AID 1143); details: higher = more signal, called active from +8 up or from −8 down;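 note: Huh7 hepatoma cells carrying a hepatitis C replication reporter with no stimulus; test concentration not given here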
# [3] = Pseudomonas biofilm growth suppression – PAO1 strain, BacTiter-Glo luminescence, LB-PBS, primary screen (AID 1144); details: P. aeruginosa PAO1 biofilm, 12 h, higher = more signal
# [4] = basal CRE-LacZ reporter activity in PC12 – cell-based, unstimulated, primary screen (AID 1145); details: no forskolin, luminescence, 4.5 h, higher = more signal, called active from +8 up or from −8 down
# [5] = forskolin-driven CRE-LacZ activity in PC12 – cell-based, CRE-LacZ reporter, forskolin-stimulated, primary screen (AID 1146); details: luminescence, 4.5 h, higher = more signal, called active from +8 up or from −8 down;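 note: PC12 cells with 6xCRE LacZ reporter stimulated by forskolin 10 µM; beta-galactosidase reporter signal reflecting CREB driven transcription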
# [6] = biological target: Streptavidin (Streptomyces avidinii) (UniProt P22629); assay: compounds binding control protein streptavidin – biophysical, small-molecule microarray, 635/667 nm fluorescence, artefact control for SMM compound annotation, primary screen (AID 1147); details: higher = more signal;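 note: signal reflects streptavidin binding to arrayed compounds as a control protein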
# [7] = probe aInhba binding on compound microarray – biochemical, small-molecule microarray, 635/667 nm fluorescence, primary screen (AID 1148); details: higher = more signal;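 note: score merges 667nm spot fluorescence with signal-to-noise for antibody binding to printed compounds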
# Torsin-1A (Homo sapiens) [8] = biological target: Torsin-1A (Homo sapiens) (UniProt O14656); assay: TOR1A wild-type binding on microarray – cell lysate, small-molecule microarray, lysate, 635/667 nm, primary screen (AID 1149); details: COS7 hTOR1A-WT lysate, 635 nm fluorescence, higher = more signal
# Torsin-1A (Homo sapiens) [9] = biological target: Torsin-1A (Homo sapiens) (UniProt O14656); assay: torsin A mutant lysate binding on microarrays – cell lysate, small-molecule microarray, COS7 lysate, 635/667 nm fluorescence, primary screen (AID 1150); details: COS7 hTOR1A mutant lysate, 635 nm fluorescence, higher = more signal;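 note: score pools 667 nm emission and signal to noise measuring lysate protein binding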
# [10] = system: Sonic hedgehog protein (Shh); assay: Sonic hedgehog microarray binding compounds – biochemical, small-molecule microarray, 635/667 nm fluorescence, primary screen (AID 1151); details: 635 nm fluorescence, higher = more signal;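 note: Shh protein binding to compounds spotted on small-molecule microarray slides; score combines spot fluorescence intensity with signal-to-noise across triplicate slides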
# Streptavidin (Streptomyces avidinii), sequence (P22629 whole entry, looked up): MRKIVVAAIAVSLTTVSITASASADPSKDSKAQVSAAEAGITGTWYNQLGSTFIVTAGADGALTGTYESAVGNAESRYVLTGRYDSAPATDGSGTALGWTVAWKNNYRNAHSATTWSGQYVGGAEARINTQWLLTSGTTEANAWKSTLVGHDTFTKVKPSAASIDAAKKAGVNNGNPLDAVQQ
# Torsin-1A (Homo sapiens), sequence (O14656 whole entry, looked up): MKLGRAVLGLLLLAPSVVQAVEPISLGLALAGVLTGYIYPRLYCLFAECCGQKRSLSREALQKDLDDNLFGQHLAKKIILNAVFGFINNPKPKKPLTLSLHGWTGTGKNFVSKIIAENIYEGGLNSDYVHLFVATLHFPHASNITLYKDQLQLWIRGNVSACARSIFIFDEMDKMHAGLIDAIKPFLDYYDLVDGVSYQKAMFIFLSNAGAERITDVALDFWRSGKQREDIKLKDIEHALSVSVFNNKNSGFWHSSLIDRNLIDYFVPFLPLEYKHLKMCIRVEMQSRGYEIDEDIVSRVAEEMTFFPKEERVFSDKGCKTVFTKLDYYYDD
SMILES,composite z-score [1],z-score [2],z-score [3],z-score [4],z-score [5],composite z-score [6],composite z-score [7],composite z-score (Torsin-1A (Homo sapiens) [8]),composite z-score (Torsin-1A (Homo sapiens) [9]),composite z-score [10]
CCOC(=O)C[C@H]1[C@H](OC(=O)c2cc3ccccc3oc2=O)[C@@H](NC(=O)Cc2ccc(OC)cc2)c2cc(OCCCO)ccc2N1C(=O)Cc1ccc(OC)cc1,0.0746,-1.5 (inactive),-0.783 (inactive),-0.0558 (inactive),-1.59 (inactive),0.55,-0.185,0.332,0.839,1.27
C=CCN1C(=O)[C@@]2(O[C@@H](CCO)[C@H]([Si](C)(C)c3ccc(OC)cc3)[C@H]2C)c2cc(N3CCCCC3=O)ccc21,0.282,-5.3 (inactive),-0.0131 (inactive),13.6 (active),-0.639 (inactive),0.732,0.0471,0.683,0.417,1.6
COCCOC(=O)N1C(=O)[C@@]2(c3cc(C#CCC(C(=O)OC)C(=O)OC)ccc31)[C@H](C(=O)N1CCc3cc(OC)c(OC)cc3C1)[C@H]1C(=O)O[C@H](c3ccccc3)[C@H](c3ccccc3)N1[C@@H]2c1ccccc1OCCO,0.725,-3.46 (inactive),-0.893 (inactive),-1.14 (inactive),0.149 (inactive),0.593,-0.025,0.897,0.949,1.73
[N-]=[N+]=Nc1ccccc1C[C@]1(C(N)=O)COC(c2ccc(OCCCO)cc2)=N1,0.131,-3.62 (inactive),-1.16 (inactive),1.33 (inactive),-1.31 (inactive),0.559,0.285,0.517,1.21,-0.567
COc1ccc([Si](C)(C)[C@H]2[C@H](CC(=O)N3CCC[C@H]3CO)O[C@@]3(C(=O)N(Cc4cccc(N5CCCCC5=O)c4)c4ccccc43)[C@@H]2C)cc1,-0.108,-1.39 (inactive),-0.00805 (inactive),2.88 (inactive),-0.314 (inactive),0.233,-0.128,0.593,0.812,2.01
COc1ccc(C(=O)Nc2ccc(CN3C(=O)[C@@]4(O[C@@H](CC(=O)N(CCO)Cc5ccccc5)[C@H]([Si](C)(C)c5ccc(OC)cc5)[C@H]4C)c4ccccc43)cc2)cc1,0.353,-5.7 (inactive),-0.376 (inactive),-0.533 (inactive),-0.0361 (inactive),0.675,-0.179,0.438,-0.0394,1.59
CC(CO)N1C(=O)[C@@H]2[C@H]3C(=O)OCC=C[C@H]3OC23C=CCN(c2ccc4ccccc4c2)C(=O)[C@@H]13 (stereo not given in full),-1.02,0.417 (inactive),1.19 (inactive),0.862 (inactive),-0.702 (inactive),-1.06,-0.128,-2.15,-1.05,-1.19
CCCCCCc1nc(Cc2cc(OC)c(OC)c(OC)c2)c(C)c2c1[Si](C(C)C)(C(C)C)OC2,0.0854,-3.36 (inactive),-1.44 (inactive),0.367 (inactive),-0.634 (inactive),-0.0336,0.0275,0.246,0.0486,0.372
C=C(CCCC)C(=O)CC[C@H](OC(=O)c1ccccc1-c1ccccc1C(=O)O)c1cccc(OCCO)c1,-0.151,-0.548 (inactive),-0.77 (inactive),0.434 (inactive),5.04 (inactive),-0.352,-0.179,0.259,0.114,0.847
